This is part of a sample that, as a whole, favours compounds with a hit. Of some 79,000 tested, about 15% had one in any assay. A number with no mark means an inactive call. Active and inactive are the calls of the source. Rule as the data show it: active = growth inhibition above about 70%; inactive = the rest.
How the values were obtained:
[1] = NCI Yeast Anticancer Drug Screen. Data for the rad50 strain (AID 155);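 also: 0% = growth of vehicle-only cultures of the same strain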; details: S. cerevisiae rad50 strain growth inhibition; at 50.0 µM; hits give high values
Method in brief: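 Cells are treated with compound, grown, and their growth is then scored against vehicle-only cultures of the same repair-deficient yeast strain.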

[2] = NCI Yeast Anticancer Drug Screen. Data for the mec2-1 strain (AID 157); details: S. cerevisiae mec2-1 strain, at 50.0 µM, hits give high values
Method in brief: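 Mutant yeast (mec2-1) grown with compound; growth inhibition relative to vehicle control reported.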

[3] = NCI Yeast Anticancer Drug Screen. Data for the sgs1 mgt1 strain (AID 161);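 also: 0% = growth of cultures given vehicle only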; details: S. cerevisiae sgs1 mgt1 strain, at 50.0 µM, hits give high values
Method in brief: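 This yeast growth screen uses a strain with defined DNA-repair lesions; compound-treated growth is compared with vehicle-treated growth.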

[4] = NCI Yeast Anticancer Drug Screen. Data for the cln2 rad14 strain (AID 165);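 also: 0% = growth equal to vehicle treated cultures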; details: S. cerevisiae cln2 rad14 strain, at 50.0 µM, hits give high values
Method in brief: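 Readout is yeast growth inhibition versus vehicle-treated controls, using a strain with cln2 and rad14 alterations exposed to compound.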

[5] = NCI Yeast Anticancer Drug Screen. Data for the bub3 strain (AID 167); details: S. cerevisiae bub3 mutant strain, at 50.0 µM, hits give high values
Method in brief: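 Part of a panel of yeast mutants defective in DNA damage repair or cell cycle regulation. Each strain is grown with compound, and inhibition is calculated relative to solvent-treated cultures.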

[6] = NCI Yeast Anticancer Drug Screen. Data for the mlh1 rad18 strain (AID 175); details: S. cerevisiae mlh1 rad18 strain growth inhibition; at 50.0 µM; hits give high values
Method in brief: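 Genetically defined yeast (DNA repair-deficient) exposed to compounds; growth inhibition determined relative to vehicle.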

Compound | growth inhibition [1] | growth inhibition [2] | growth inhibition [3] | growth inhibition [4] | growth inhibition [5] | growth inhibition [6]
c1cnc2c3ccncc3c3nc(-c4ccncc4)[nH]c3c2c1 | -10.2% | -12.8% | -11.3% | -34.8% | -17.3% | -17.2%
Nc1nc(N)nc(CC(=O)O)n1 | -16.5% | -22.7% | -57% | -60.2% | -14.7% | -36.7%
O=C(OCCN1CCCCC1)C(c1ccccc1)C1(O)CCSCC1 (stereo unspecified) | 9.6% | 22.9% | 32.6% | 25.9% | 17.9% | 5.15%
CCCCC(NC(=O)OCc1ccccc1)C(=O)NC(Cc1c[nH]c2ccccc12)C(=O)O (stereo unspecified) | 37.6% | 3.9% | 14.7% | 17.8% | 0.4% | 9.25%
C=C1C(=O)C23CC1C[C@H](OC(C)=O)C2C1(C)C(OC(C)=O)C[C@H](O)C(C)(C)[C@H]1C(O)[C@@H]3OC(C)=O (stereo partly specified) | 9.8% | -3.85% | 3.25% | -2.95% | 24.1% | 20.3%
c1ccc(-c2coc(-c3ccccc3)n2)cc1 | 1.15% | 8.65% | 3.25% | -2% | -5.15% | -10.2%
CC(CS)CS | 6.85% | -0.5% | 6.95% | -8.75% | -0.8% | 37%
CCC(C)(NC(N)=O)c1ccccc1 (stereo unspecified) | -6.9% | 10.4% | -12.1% | -7.5% | -12.9% | -7.35%
C(=NCc1ccccc1)c1ccccc1-c1ccccc1C=NCc1ccccc1 | 98% (active) | 98.7% (active) | 98.8% (active) | 91.8% (active) | 97.2% (active) | 98.1% (active)
CC1=CN(c2ccccc2)S2=C1c1sc3c(c1N2c1ccc(Br)cc1)CCCC3 (stereo unspecified) | 0.9% | -21.9% | -27.5% | 14.4% | 3.15% | -52.2%
CCOC(=O)c1ccc(N(CC(O)CN)S(=O)(=O)c2ccc(C)cc2)cc1 (stereo unspecified) | 5.7% | -9.5% | -11.2% | 4.15% | 3.5% | -1.5%
CC[n+]1[b-](C(C)(C)C)n(/N=C/C(C)(C)C)[b-](C(C)(C)C)[n+]1CC | 0.7% | -13.2% | -19.9% | 20.4% | -11.2% | 4.95%
CNC1(C(N)=O)CCN(Cc2ccccc2)CC1 | -14.7% | -10.3% | -25.8% | 0.75% | -3.6% | -8.35%
COc1ccc(Cc2cc(O)c(OC)cc2O)cc1 | 5.55% | 17.1% | 38.4% | -22.2% | -3.75% | 26.8%
ClC1=C(Cl)C2(Cl)C=CC1(Cl)C2 | 4.05% | -3.05% | 4% | -14.2% | 1.9% | 6.6%
CN(C)CCC(C(=O)NCc1ccccc1)C(=O)NCc1ccccc1 | -6.1% | -9.95% | 1.3% | -17.4% | -2.55% | -17.2%
NC(=O)N/N=C1/C=C2CCCCC2CC1 (stereo unspecified) | 6.8% | 0.35% | -1% | 10.8% | -16.4% | 10.2%
Cc1[nH]c(=O)nc(N/N=C/c2ccc(Cl)cc2)c1C(=O)Nc1ccc(Cl)cc1 | -5.35% | 16.4% | -3.9% | 1.65% | -34.4% | -12.5%
CCc1cccc(OC(=O)CCl)c1 | 3.1% | 7.5% | -1.65% | -24.4% | -17.8% | -5.1%
COC(=O)CCc1ccc(NC(=O)OC)cc1 | -1.4% | 20.3% | 10.9% | 11.2% | 14.8% | -4.7%
CC1(C(O)(c2ccccc2)c2ccccc2)CC1(c1ccccc1)c1ccccc1 (stereo unspecified) | -21.4% | -2.4% | -10.9% | -8.05% | 1.3% | -2.3%

Compound | growth inhibition [1] | growth inhibition [2] | growth inhibition [3] | growth inhibition [4] | growth inhibition [5] | growth inhibition [6]
CCCC(O)(Cc1ccccc1)c1ccccc1 (stereo unspecified) | -39% | -25.5% | -15.2% | -3.45% | -15.2% | -14%
CN(C)S(=O)(=O)C(C(N)=O)c1ccccc1 (stereo unspecified) | -8.75% | 10.6% | 19.4% | -14.9% | 7.65% | 10.4%
CCOP(=O)(OCC)c1nc(Cl)nc(Cl)c1SC(F)(F)F | 33.3% | 11.3% | 14.5% | 13.2% | -4.4% | 25.2%
CC(=O)Nc1cc(CN2CCCCC2)c(O)c2ncccc12 | -8.65% | -21.4% | -38.3% | -36% | -35.1% | -8.05%
Cc1ccc(N=Nc2ccc(C)cc2NC(=O)c2ccc(Cl)cc2Cl)cc1 | 9.2% | -9.7% | 9.1% | 4.55% | -1.55% | 18.2%
c1ccc(SSc2ccc3ccccc3c2)cc1 | 22.4% | 39.1% | 32.6% | 24.6% | 31.4% | 28.3%
Cc1ccc(S(=O)(=O)N(C)c2cc(Cl)c(I)cc2Cl)cc1 | 38.9% | -5.05% | 8.9% | 0.25% | 25.1% | 5.2%
CC(C)(C)Nc1ccc([N+](=O)[O-])cc1[N+](=O)[O-] | 26.4% | -21.9% | 6.6% | 7.95% | 25.2% | -10.7%
Cc1cccc(C)c1-n1c(C)nc2[nH]cc(C)c2c1=N | 6.35% | -6.25% | 4.55% | 5.1% | 17.1% | 8.95%
CC(=C\C=N\N(C)c1ccccc1)/C=C1\Cc2ccccc2C1=O | -8.7% | 2.2% | -19.1% | 14% | -2.8% | -9.65%
O=C(OC(c1ccc(Cl)cc1)c1ccc(Cl)cc1)C(c1ccc(Cl)cc1)c1ccc(Cl)cc1 | 15.5% | 10.4% | 14.8% | -13.5% | -3.35% | 30.7%
CCCCNc1ccccc1 | 30.4% | 6.3% | 28.8% | -21% | -6.25% | 42.5%
CC(=O)NCCc1ccc(Cl)c(Cl)c1 | 13.6% | -4.25% | -5.95% | -0.6% | 3.35% | -3.3%
OC(c1cc(C2CCCCC2)nc2ccccc12)C1CCCCN1 (stereo unspecified) | -13.1% | -0.85% | 8.85% | 2.6% | -5.7% | -12.7%
CN(C)c1ccc(C=C2c3ccccc3-c3ccccc32)cc1 | -10.8% | -1.35% | 7.75% | -80.9% | 0.9% | 9.1%
CCOC(=O)c1ccc2c(c1)CCC(C)(C)O2 | -5.55% | -4.8% | 7.3% | -13.9% | 11.5% | -7.15%
Cc1nc(C(N)=S)sc1C(=O)CC(=O)C(=O)Nc1c(C(C)C)cccc1C(C)C | -28.1% | -41.6% | -31.8% | -24.9% | -8.55% | -22.1%
O=[N+]([O-])c1ccc2c(c1)Cc1cccc([N+](=O)[O-])c1-2 | 2% | -2.1% | 0.25% | -21.9% | -5.9% | 9.5%
CCOC(=O)CCCCCCCCCCCCC1C=CCC1 (stereo unspecified) | -19.1% | -41.4% | -3.45% | -28.6% | -49.1% | -21.3%
CCC(=O)Nc1ccc(F)cc1 | -4.65% | 1.45% | -0.45% | -27.4% | -10.9% | 4.3%

Source: PubChem BioAssay (NCI)
